Test results from PubChem BioAssay (NCI).
About 83,000 compounds went through this panel and 20% of them were active in at least one assay; those are over-represented in the sample as a whole.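 Cells were grown in 96-well plates and exposed to the test compound at a single concentration for 48 hours; results are reported as percent growth, with values below 10 considered active.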 Active and inactive are the calls of the source.

Assays:
Assay in all cases: NCI-60 one-dose screen, 48 h (100 = growth as untreated, 0 = no growth, -100 = all killed)
NCI-H226 lung = conditions: 10 µM unless noted
NCI-H322M lung = conditions: 10 µM unless noted
HOP-92 NSCLC = conditions: 10 µM unless noted
NCI-H522 lung = conditions: 10 µM unless noted
A549/ATCC NSCLC = conditions: 10 µM unless noted
COLO 205 colon = conditions: 10 µM
HT29 colon = conditions: 10 µM unless noted
UACC-62 melanoma = conditions: 10 µM unless noted
EKVX NSCLC = conditions: 10 µM unless noted
UO-31 renal = conditions: 10 µM unless noted
TK-10 renal = conditions: 10 µM unless noted
ACHN renal = conditions: 10 µM unless noted
CAKI-1 renal = conditions: 10 µM unless noted
MOLT-4 leukemia = conditions: 10 µM
RPMI-8226 leukemia = conditions: 10 µM unless noted
OVCAR-3 ovarian = conditions: 10 µM unless noted
HS 578T breast = conditions: 10 µM unless noted
T-47D breast = conditions: 10 µM unless noted
HOP-62 NSCLC = conditions: 10 µM unless noted

Measured: growth

CCOc1ccc(C(O)CN(C)Cc2ccccc2)cc1Cl (stereo unspecified)
inactive: NCI-H226 lung 92.1% | NCI-H322M lung 102% | HOP-92 NSCLC 75.4% | NCI-H522 lung 97.1% | A549/ATCC NSCLC 102% | COLO 205 colon 105% | HT29 colon 98% | UACC-62 melanoma 96.4% | EKVX NSCLC 95.7% | UO-31 renal 85.5% | TK-10 renal 102% | ACHN renal 109% | CAKI-1 renal 93.3% | MOLT-4 leukemia 96.3% | RPMI-8226 leukemia 104% | OVCAR-3 ovarian 99.7% | HS 578T breast 101% | T-47D breast 97.1%

C=CCN1C(=O)C(CC)(CCC(C)C)C(=O)NC1=S (stereo unspecified)
inactive: NCI-H226 lung 104% | NCI-H322M lung 106% | HOP-62 NSCLC 113% | HT29 colon 103% | UACC-62 melanoma 92.2% | UO-31 renal 86.4% | TK-10 renal 115% | ACHN renal 110% | CAKI-1 renal 97.7% | MOLT-4 leukemia 96.6% | RPMI-8226 leukemia 95.1% | OVCAR-3 ovarian 113% | T-47D breast 113%

CNC(=O)Oc1ccccc1
inactive: NCI-H226 lung 102% | NCI-H322M lung 107% | HOP-62 NSCLC 116% | A549/ATCC NSCLC 94.9% | COLO 205 colon 104% | HT29 colon 118% | UO-31 renal 98.8% | TK-10 renal 122% | ACHN renal 105% | CAKI-1 renal 113% | RPMI-8226 leukemia 96.4% | T-47D breast 133%

Cc1cc(NC(=O)NCCOc2ccc(N3C(N)=NC(N)=NC3(C)C)cc2Cl)ccc1S(=O)(=O)F
active: A549/ATCC NSCLC 9.6% | HT29 colon 9.65%
inactive: NCI-H226 lung 91.3% | NCI-H322M lung 43.4% | HOP-62 NSCLC 60.8% | COLO 205 colon 35.3% | UACC-62 melanoma 22% | UO-31 renal 81.6% | TK-10 renal 35.3% | ACHN renal 94.2% | CAKI-1 renal 95.1% | MOLT-4 leukemia 26.7% | RPMI-8226 leukemia 40.5% | OVCAR-3 ovarian 53.2% | T-47D breast 50%

Cc1ccc2oc(=O)c3c(c2c1)OC(N)=C(C#N)C3c1ccco1 (stereo unspecified)
inactive: NCI-H226 lung 91.9% | NCI-H322M lung 98.8% | HOP-92 NSCLC 102% | NCI-H522 lung 91.6% | A549/ATCC NSCLC 97% | HT29 colon 108% | UACC-62 melanoma 95.9% | EKVX NSCLC 94.9% | UO-31 renal 77.7% | TK-10 renal 108% | ACHN renal 101% | CAKI-1 renal 91.3% | MOLT-4 leukemia 107% | RPMI-8226 leukemia 100% | HS 578T breast 93.5%

C[CH2][Pb]([CH2]C)([CH2]C)[O]C(=O)COC
inactive: UACC-62 melanoma 19.3% | ACHN renal 12.7% | T-47D breast 17.2%
active: NCI-H226 lung 6.09% | NCI-H322M lung -11.1% | HOP-62 NSCLC -16.2% | HT29 colon 0.481% | UO-31 renal -9.22% | CAKI-1 renal -10.3% | MOLT-4 leukemia -37.7% | OVCAR-3 ovarian -3.39% | HS 578T breast -2.8%

CC1(C)CC(=O)CC(C)(C)N1N=O
inactive: NCI-H226 lung 104% | NCI-H322M lung 121% | HOP-62 NSCLC 97.3% | A549/ATCC NSCLC 107% | COLO 205 colon 96.2% | HT29 colon 99.4% | UACC-62 melanoma 104% | EKVX NSCLC 112% | UO-31 renal 91.5% | TK-10 renal 91.8% | ACHN renal 103% | CAKI-1 renal 99.9% | MOLT-4 leukemia 101% | OVCAR-3 ovarian 101%

O=C(O)C1[O][Sb][O]C1C(=O)O (stereo unspecified)
inactive: NCI-H226 lung 93.9% | NCI-H322M lung 101% | HOP-62 NSCLC 109% | A549/ATCC NSCLC 103% | COLO 205 colon 109% | HT29 colon 104% | UACC-62 melanoma 110% | UO-31 renal 90.7% | TK-10 renal 101% | ACHN renal 106% | CAKI-1 renal 118% | RPMI-8226 leukemia 99.3% | HS 578T breast 101% | T-47D breast 89.3%

CC1(C)N=C(N)N=C(N)N1c1ccc(CNC(=O)Nc2ccc(S(=O)(=O)F)c(Cl)c2)c(Cl)c1
inactive: NCI-H226 lung 83.8% | NCI-H322M lung 46% | HOP-62 NSCLC 29.4% | COLO 205 colon 37.1% | UACC-62 melanoma 23.9% | UO-31 renal 88.2% | TK-10 renal 22.6% | MOLT-4 leukemia 22.1% | RPMI-8226 leukemia 27.6% | OVCAR-3 ovarian 48.9% | T-47D breast 60.3%

NC(=O)NC(=O)CI
inactive: NCI-H226 lung 95.1% | NCI-H322M lung 119% | HOP-62 NSCLC 109% | A549/ATCC NSCLC 98.6% | HT29 colon 99.1% | TK-10 renal 88.6% | ACHN renal 84.7% | MOLT-4 leukemia 13.8% | RPMI-8226 leukemia 91.3% | OVCAR-3 ovarian 102% | HS 578T breast 94.3%
active: COLO 205 colon -62.4% | T-47D breast 8.8%

CC1(C)N=C(N)N=C(N)N1c1ccc(OCCCCNC(=O)Nc2cccc(S(=O)(=O)F)c2)c(Cl)c1
inactive: NCI-H226 lung 69.4% | NCI-H322M lung 57.6% | HOP-62 NSCLC 62.8% | A549/ATCC NSCLC 15.4% | COLO 205 colon 50.4% | HT29 colon 14.4% | UACC-62 melanoma 22.8% | UO-31 renal 90.1% | TK-10 renal 62% | ACHN renal 94.9% | MOLT-4 leukemia 37.6% | RPMI-8226 leukemia 38.1% | OVCAR-3 ovarian 82.3% | T-47D breast 115%
